The whole screen tested about 16,000 compounds, of which about 2,600 (16%) were called active. Inconclusive results (about 20%) are left out. Calls follow the shape of the dose curve; as a rule, active = well fitted curve in the direction sought with a large enough effect; inconclusive = small, poorly fitted or top-dose-only effect, or effect the other way; inactive = no such curve, though single readings can be large or run the other way. These entries were drawn from the full list. A structure can be active in one record and inactive in another.
Biological target: Cytochrome P450 2D6 (Homo sapiens) (UniProt P10635)
Experiment: Cytochrome panel assay with activity outcomes
Settings: recombinant CYP, pro-luciferin dealkylation, luminescence, p450-cyp2d6; series mostly up to 57.1 µM; activity, negative = inhibition: at the top concentration
% is scaled to controls: 0 for no effect and ±100 for the full control effect.

Chain of Cytochrome P450 2D6 (Homo sapiens) (P10635 whole entry, looked up): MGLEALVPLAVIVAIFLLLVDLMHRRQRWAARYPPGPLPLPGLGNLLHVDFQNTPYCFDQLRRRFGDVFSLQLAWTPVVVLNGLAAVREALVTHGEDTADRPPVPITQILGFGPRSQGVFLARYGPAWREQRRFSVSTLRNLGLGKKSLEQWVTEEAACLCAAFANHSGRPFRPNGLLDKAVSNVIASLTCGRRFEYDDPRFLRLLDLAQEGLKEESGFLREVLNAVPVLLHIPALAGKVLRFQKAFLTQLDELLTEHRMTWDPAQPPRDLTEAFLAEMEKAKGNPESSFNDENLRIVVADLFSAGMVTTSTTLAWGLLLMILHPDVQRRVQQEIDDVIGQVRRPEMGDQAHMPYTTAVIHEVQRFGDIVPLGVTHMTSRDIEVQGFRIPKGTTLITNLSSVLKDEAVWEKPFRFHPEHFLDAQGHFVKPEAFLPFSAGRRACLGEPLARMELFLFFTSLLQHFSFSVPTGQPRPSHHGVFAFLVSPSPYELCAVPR

SMILES | activity, negative = inhibition | AC50
O=C(c1cc(O)c(O)c([N+](=O)[O-])c1)c1ccccc1F | 0.213% (inactive) | –
CC(=O)NCCNc1ccnc(-c2ccccc2C(F)(F)F)n1 | -6.01% (inactive) | –
Cn1c(CN2CCOCC2)nnc1SCc1ccccc1 | -4.83% (inactive) | –
O=C(Nc1ccc(OC(=O)c2cccnc2)cc1)c1cccnc1 | -9.94% (inactive) | –
CCc1ccc2[nH]c(O)c(N=Nc3nc(-c4ccccc4)cs3)c2c1 | -11.2% (inactive) | –
C/C(CCN1CCCc2nc(C)c(C)cc21)=N\OC[C@@H](C)[C@H](OCc1ccccc1)C(C)C | 0.76% [at 11.4 µM] (inactive) | –
Cc1ccccc1-c1ccc2ncnc(N(C)C)c2c1 | – | 20 µM (active)
CC(=O)c1nnn(-c2nc(N)nc(N(c3ccccc3)c3ccccc3)n2)c1C | -23% (inactive) | –
CC(=O)c1cccc(NC(=O)Oc2ccccc2)c1 | -0.0879% (inactive) | –
CC(C)N(Cc1ccccc1)S(=O)(=O)c1n[nH]c(C(C)(C)C)n1 | 14.9% [at 11.4 µM] (inactive) | –
CCC1CCCCN1CCn1c(=S)[nH]c2cc(OC)c(OC)cc2c1=O (stereo not drawn) | – | 0.178 µM (active)
COC(=O)C/C=C\[C@@H](C)[C@@H](/C=N\OC[C@@H]1O[C@H](c2ccccc2)C=C[C@@H]1Oc1ccc(OC)cc1)NS(=O)(=O)c1ccc(C)cc1 | -14% [at 11.4 µM] (inactive) | –
CSc1ccc(CNc2ccccc2)cc1 | -14.2% (inactive) | –
CC(C)=CCC/C(C)=C/CO/N=C1/C[C@@H](O)[C@@H](O)[C@@H]2[C@H]3C(=O)N(c4ccc(F)cc4F)C(=O)[C@@H]3CC[C@@H]12 | 8.95% [at 11.4 µM] (inactive) | –
COc1ccc(S(=O)(=O)N(CCc2ccccc2)CC(=O)N2CCOCC2)cc1 | -14.5% (inactive) | –
CN1CCC(=NNC(=O)CSCc2ccccc2)CC1 | – | inactive
CC(=O)c1ccc(N2CCC(c3cc(-c4ccc(Cl)cc4Cl)n[nH]3)CC2)c([N+](=O)[O-])c1 | -14.1% (inactive) | –
CC(=O)NCCNc1ncnc2ccc(-c3ccccc3Cl)cc12 | – | 15.8 µM (active)
COc1ccccc1-c1nnc(SCc2nc3ccccc3s2)n1C | -12.9% (inactive) | –
O=C(O)Cc1ccc2ocnc2c1 | 19.2% (inactive) | –
COc1ccc(N(C(=O)Cn2nnc3ccccc32)C2(C(=O)NC3CCCC3)CCCCC2)cc1 | – | 11.2 µM (active)
O=C(COC(=O)c1cccc(S(=O)(=O)N2CCN(c3ccccc3)CC2)c1)NCc1ccco1 | -24.8% (inactive) | –
Cc1noc(C)c1C(=O)N1CCC[C@@]2(CCN(Cc3ccccc3)C2)C1 | – | 7.94 µM (active)
CCOC(=O)N1CCC(NC(=O)c2cc(S(=O)(=O)N3CCCC3)cn2C)CC1 | -6.26% (inactive) | –
c1ccc2[nH]c(NC3=NCCC3)nc2c1 | -17.9% (inactive) | –

SMILES | activity, negative = inhibition | AC50
S=C(S)NCCCn1ccnc1 | – | 0.794 µM (active)
Cc1ccccc1NC1=NC(=S)N(c2ccccc2)C12CCOC(C)(C)C2 (stereo not drawn) | 0.784% (inactive) | –
CS(=O)(=O)N1CCC2(CCN(C(c3ccccc3)c3ccccc3)CC2)CC1 | – | 3.16 µM (active)
Cc1ccc2c(c1)N(CC(=O)NCc1cccs1)C(=O)C(C)O2 (stereo not drawn) | – | 12.6 µM (active)
Cc1ccc(C)c(-n2c(Cc3cc(=O)[nH]c(=O)[nH]3)nnc2SCC(=O)NCC2CCCO2)c1 (stereo not drawn) | 5.39% (inactive) | –
NC(=O)CNC(=O)[C@@H]1CC2(CC(c3ccccc3)=NO2)CN1C(=O)c1ccc(Br)cc1 (stereo partly drawn) | -20% (inactive) | –
CCOC(=O)/C(C#N)=C1/C=CN(C)C=N1 | 16.9% (inactive) | –
Nc1nc2c(ncn2[C@@H]2C=C[C@@H](CO)C2)c(=O)[nH]1 | 4.55% [at 11.4 µM] (inactive) | –
CCOC(=O)N1CCN(C(=O)CSCc2ccc(Cl)cc2)CC1 | -16% (inactive) | –
COc1ccc2c(c1)Cc1cc(N=[N+]([O-])c3ccc4c(c3)Cc3cc(OC)ccc3-4)ccc1-2 | -7.57% [at 11.4 µM] (inactive) | –
C[C@@H](CNC(N)=O)NC(N)=O | -3.67% [at 11.4 µM] (inactive) | –
Cc1ccc(NC(=O)c2ccc(CSc3nnc(-c4ccncc4)n3C)cc2)cc1 | 15.4% (inactive) | –
CC(Oc1ccc(Cl)cc1)C(=O)/C=C/N(C)C (stereo not drawn) | 5.98% (inactive) | –
CC(=O)CC(=O)Nc1ccc2ccccc2c1 | 15.5% [at 11.4 µM] (inactive) | –
Cc1cccc(N/C(N)=N/c2nc(C)cc(C)n2)c1 | – | 2.82 µM (active)
CN(C)C(=N)N=C(N)N | -6.01% [at 25.6 µM] (inactive) | –
CC(C)C(=O)N[C@@H]1CCCN1C(=O)/C=C\c1ccccc1 | -16.8% [at 11.4 µM] (inactive) | –
Cc1nc2cnc(Oc3ccccc3)nc2n(-c2ccccc2)c1=O | -12.4% (inactive) | –
C#CCCCO/N=C1/C[C@@H](O)[C@@H](O)[C@@H]2[C@@H]3C(=O)N(CCC(=O)OCC)C(=O)[C@H]3CC[C@@H]12 | -5.32% [at 11.4 µM] (inactive) | –
COCCNC(=O)/C(C#N)=C/c1ccc(-c2ccc(OC)cc2[N+](=O)[O-])o1 | 17.4% (inactive) | –
O=[N+]([O-])c1cc(Cl)cc2c1nc(NCCO)c1ccccc12 | -18% [at 11.4 µM] (inactive) | –
CCOC(=O)c1sc(C)c(C(=O)NCC(C)(C)CN(C)C)c1N | – | 1.78 µM (active)
Cc1ccccc1C(=O)Nc1cccc(NC(=S)NC(=O)c2cccs2)c1 | -4.72% (inactive) | –
CCN(C(=S)Nc1ccccc1F)C1CCCCC1 | -3.58% (inactive) | –
Cc1ccc(Cn2ccc(NC(=O)c3cc4nc(-c5ccco5)cc(C(F)(F)F)n4n3)n2)cc1 | 5.06% (inactive) | –

SMILES | activity, negative = inhibition | AC50
COc1ccc(C(=O)n2nc(-c3ccccc3)nc2SC)cc1 | -5.42% (inactive) | –
COc1ccc(CN2CN(c3ccc(Cl)cc3)C(=O)N(n3cnnc3)C2)cc1 | -23.4% (inactive) | –
O=C(c1cc(C(F)(F)F)cc(C(F)(F)F)c1)N1CCC2(CCCN(Cc3nccs3)C2)CC1 | 14.6% (inactive) | –
COc1cc2c(C(=O)N3CCN(C)CC3)c(C)n(-c3ccccc3)c2cc1Br | 7.75% (inactive) | –
CS(=O)(=O)Nc1ccc([N+](=O)[O-])cc1OC1CCCCC1 | – | 0.0501 µM (active)
C[C@@]12CCC(=O)C=C1CC[C@H]1[C@@H]2[C@@H](O)C[C@]2(C)[C@@H]1CC[C@@]2(O)C(=O)CO | 17% [at 11.4 µM] (inactive) | –
O=C(Nc1nnc(CCS(=O)(=O)c2ccc(Br)cc2)s1)c1ccc([N+](=O)[O-])cc1 | -1.29% (inactive) | –
Cc1[nH]c2ccccc2c1CCNC(=O)c1ccc2c(c1[N+](=O)[O-])C(=O)c1ccccc1C2=O | – | 1.12 µM (active)
Cc1ccc(OC[C@H](O)[C@H](C)NC(C)C)c2c1CCC2 | – | 15.8 µM (active) and inactive
C[n+]1ccc(/C=C/c2ccc(Br)cc2)cc1 | -25.3% (inactive) | –
CC(=O)N1CCC2(CC1)CN(c1ccccn1)C2 | -17.2% (inactive) | –
O=S(=O)(O)c1ccc2c(N=Nc3cccc4ccccc34)c(O)c(S(=O)(=O)O)cc2c1 | 5.03% [at 11.4 µM] (inactive) | –
COc1cccc(=O)c2c(C)n(-c3cc(C)cc(C)c3)c(C)c12 | 11.5% (inactive) | –
Cc1ccn2cc(CSc3ccccc3N)nc2c1 | – | 1.26 µM (active)
N#Cc1ccccc1Sc1ccccc1N | -20% (inactive) | –
CCc1ccc(-c2ccc(C(=O)C(F)(F)F)[nH]2)cc1 | 7.66% (inactive) | –
COc1ccc2[nH]cc(CCNc3ncnc4ccc(-c5ccoc5)cc34)c2c1 | – | 5.01 µM (active)
COc1ccc(NC(=O)N2CC3(CCN(C(=O)c4ccc(OC)cc4)CC3)C2)cc1 | 8.59% (inactive) | –
O=C(c1cccc(F)c1)N1CCC2(CCCN(c3ccc(-c4ccccc4)cc3)C2)CC1 | 3.09% (inactive) | –
COc1ccc(NS(=O)(=O)c2ccc(NC(=O)c3cnn4c(C(F)F)cc(-c5ccc(C)cc5)nc34)cc2)cc1 | 4.09% (inactive) | –
Clc1ccc(/C=N/c2c(-c3ccc(Cl)cc3)nc3n2CCS3)cc1 | -14.9% (inactive) | –
N#CCCn1c(=O)c(-c2ccc(F)cc2)nc2cnc(N3CCOCC3)nc21 | 3.46% (inactive) | –
CC[C@@]1(O)C(=O)COc2c1cc1n(c2=O)Cc2c-1nc1cccc(C(C)C)c1c2[Si](C)(C)C | -5.56% (inactive) | –
Oc1ccc(/C=N/NC(=S)NCc2ccco2)cc1 | 2.33% (inactive) | –
C[C@]1(C2CCCC2)Cc2cc(OCC(=O)O)c(Cl)c(Cl)c2C1=O | 6.24% (inactive) | –

SMILES | activity, negative = inhibition | AC50
S=C(Nc1ccccc1)Nc1ccc(OCc2ccccc2)cc1 | -25.1% (inactive) | –
CC[C@H](NC(C)C)[C@H](O)c1ccc(O)c(O)c1 | – | 10 µM (active)
NCCNS(=O)(=O)c1ccc(N)cc1 | 1.63% [at 11.4 µM] (inactive) | –
CCCSc1nc(SCC(=O)NCc2ccccc2)c2c3c(sc2n1)COC(C)(CC)C3 (stereo not drawn) | -15.9% (inactive) | –
CC(C)CN1CCC2(CC1)CCN(C(=O)c1cccc(F)c1)CC2 | – | 5.01 µM (active)
COc1cc(/C=N/NC(N)=O)c(Br)cc1OCC(=O)Nc1ccccc1C | -16.2% (inactive) | –
O=C(c1ccco1)N1CCC2(CCCN(C(c3ccccc3)c3ccccc3)C2)CC1 | – | 10 µM (active)
O=C(O)c1ccccc1Nc1cccc(OCc2ccc3ccccc3n2)c1 | – | 7.94 µM (active)
CC1(C)Cc2c(ccc3ccccc23)C(=O)N1 | 22.3% (inactive) | –
Cc1cccc(Oc2coc3cc(OC(=O)c4cccs4)ccc3c2=O)c1 | -22.9% (inactive) | –
CCOc1ccc(OCCOCCN2CCc3ccccc3C2)cc1 | – | 1.12 µM (active)
O=C(CCl)Nc1ccc(Oc2cnc3ccccc3n2)cc1 | -6.66% (inactive) | –
Cc1onc(-c2ccccc2Cl)c1C(=O)Nc1nnc(Cc2ccc(Cl)cc2)s1 | -19.9% (inactive) | –
c1ccc(CCc2nc(-c3ccccc3)no2)cc1 | -18.9% (inactive) | –
COc1ccccc1NC(=S)NCCc1ccccc1 | – | 7.08 µM (active)
Nc1nc(-c2ccccc2)c(-c2ccccc2)c(-c2nc(N)nc(-c3ccccc3)c2-c2ccccc2)n1 | -0.539% [at 11.4 µM] (inactive) | –
CCOC(=O)c1sc(NC(=O)CSc2nc(C)cc(C)c2C#N)c(C#N)c1C | -7.84% (inactive) | –
CC(=O)OC[C@@H]1O[C@H](CCO/N=C(\C)CCC(=O)OC[C@@H]2O[C@H](C#Cc3ccccc3)C=C[C@@H]2Oc2ccc(C)cc2)C=C[C@@H]1OC(C)=O | 15.9% [at 11.4 µM] (inactive) | –
COc1cccc(-c2nccc(-n3ccnc3)n2)c1 | – | 7.94 µM (active)
O=c1c(-c2cccs2)nc2cncnc2n1Cc1ccccc1 | -2.29% (inactive) | –
CN(C)Cc1ccccc1-c1ccc2ncnc(NCc3ccccc3)c2c1 | – | 7.94 µM (active)
CSc1nc(Sc2cccc(Cl)c2)c2ccccc2n1 | -0.0132% (inactive) | –
COc1ccc(C)cc1NC(=O)CN1CCN(S(=O)(=O)c2ccc(F)cc2)CC1 | -21.5% (inactive) | –

From PubChem BioAssay AID1851 (National Center for Advancing Translational Sciences (NCATS), 2009)
